This is a sample that favours compounds with a hit; in the whole collection about 19% have one here.
HT1080NT lethal: kills 2HG-producing HT-1080-NT fibrosarcoma cells. AID 686970. Potency, µM (highest dose often 46.1 µM), without a hit: at the highest dose activity, negative = less viability, actives largely listed as cytotoxic. 360,000 tested, 1.6% active. HT-1080-NT fibrosarcoma viability, CellTiter-Glo ATP luminescence, 48 h;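 also: NT is the 2HG producing partner of a matched IDH1 knockdown line; 0% = DMSO-treated cells and -100% = media-only wells without cells; nearly all actives have a fitted effect of over 55% in size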
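Viability by CellTiter-Glo luminescence after 48 h compound exposure at 37C of HT-1080-NT cells (750/well, RPMI, 5% FBS). % activity scaled between DMSO wells and medium-only wells, then curve-fitted and categorized by curve class.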
KB-3-1 tox: KB-3-1 parental cell cytotoxicity; KB-3-1 viability, CellTiter-Glo ATP luminescence, 72 h; Potency, µM (titrated, usually from 46.1 µM), usual class: cytotoxic; 400,000 tested, 1.4% active; AID 1347075; also: nearly all actives have a fitted effect of over 60% in size
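Here the drug-naive KB-3-1 line serves as comparator for MDR sub-line selectivity; cells received compound titrations, 72 h at 37 °C, then CellTiter-Glo readout.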
TDP1 cell CPT: growth inhibition of DT40 Tdp1-/-;hTDP1 cells with camptothecin (screen for TDP1 inhibitors); chicken DT40 Tdp1-/-;hTDP1 cells + 20 nM CPT, ATP luminescence, 48 h; Potency, µM (doses to about 46.2 µM), for inactives: at the top dose activity change, negative = growth inhibition, actives largely listed as inhibitors; 420,000 tested, 12% active; AID 686979; also: nearly all actives have a fitted effect of over 55% in size
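Cell growth measured by CellTiter-Glo luminescence after a minimum 48 h, 37 C compound exposure with 20 nM CPT in Tdp1-knockout DT40 cells stably expressing hTDP1, seeded 400/well; qHTS titration format.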
TDP1 cell noCPT: qHTS for Inhibitors of human tyrosyl-DNA phosphodiesterase 1 (TDP1): qHTS in cells in absence of CPT | 420,000 tested, 15% active | DT40 Tdp1-/- hTDP1 cells, no CPT, ATP luminescence, 48 h | Potency, µM (top dose mostly 46.2 µM), for the others: top-dose activity change, negative = growth inhibition, hits mostly inhibitors; also: nearly all actives have a fitted effect of over 55% in size
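Stably hTDP1-transfected Tdp1-null chicken DT40 cells were treated with library compounds minus camptothecin and grown for at least 48 hr at 37 °C, after which cellular ATP was quantified by luminescence.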
HT1080 IDH1KD tx: toxicity to HT-1080 IDH1 knockdown cells (counter line); Potency, µM (highest dose often 46.1 µM), inactives show at the top dose activity, negative = toxicity, hits mostly cytotoxic; 360,000 tested, 2% active; HT-1080 IDH1 knockdown viability, ATP luminescence, 48 h; AID 686971;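 also: 0% = DMSO wells and -100% = cell-free medium wells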
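HT-1080-IDH1KD cells (IDH1 knocked down), 750/well in RPMI with 5% FBS, treated with compound 48 h at 37 degrees C. Viability by CellTiter-Glo luminescence, normalised to DMSO and no-cell wells; concentration-response curves classed.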
KB-V1 cytotox: KB-V1 MDR subline cytotoxicity; KB-V1 MDR cells viability, CellTiter-Glo, 72 h; Potency, µM (doses to about 46.1 µM), usual class: cytotoxic; 400,000 tested, 3.4% active; AID 1347076; also: nearly all actives have a fitted effect of over 60% in size
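In this primary screen, KB-V1 cells overexpressing P-gp are incubated with library compounds (lowest to highest concentration) for 72 h at 37 degrees C before a luminescent ATP viability read.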
The depositor's hits bear a star; i = inactive; ? = inconclusive; nt = no result given; [ ] = another dose, or the depositor's remark. Calls follow the shape of the dose curve; as a rule, active = well fitted curve in the direction sought with a large enough effect; inconclusive = small, poorly fitted or top-dose-only effect, or another doubt; inactive = no such curve, though single readings can be large; an effect the other way counts as inactive or inconclusive. Unless noted, % is scaled to controls: 0 for no effect and ±100 for the full control effect; potency is read from the fitted curve at half-maximal effect.

SMILES | HT1080NT lethal | KB-3-1 tox | TDP1 cell CPT | TDP1 cell noCPT | HT1080 IDH1KD tx | KB-V1 cytotox
CC(Sc1ncn[nH]1)C(=O)Nc1cc(C(F)(F)F)ccc1Cl (centres undefined) | -2% | i | -1% | -23% | 0% | i
CCC1CN(CCNC(=O)c2cc(C(C)C)nn2C)Cc2cc(OC)ccc2O1 (centres undefined) | nt | nt | -13%[9.04 µM] | -23% | nt | nt
O=c1[nH][nH]cc1C=Nc1cc(Cl)ccc1O | -14% | i | 21µM* | ? | ? | ?
O=c1ccc(-c2ccccc2)n[nH]1 | -5% | i | 13% | 0% | 7% | ?
CCOc1ccc(NC(=O)C2CCCN2S(=O)(=O)c2ccc3c(c2)C(C)(C)C(=O)N3C)cc1 (centres undefined) | -4% | ? | ? | ? | -5% | i
O=Nc1ccc(O)c2ncccc12 | 12µM* | 21µM* | 0.58µM* | 0.92µM* | ? | 23µM*
Cc1cccc(NS(=O)(=O)c2cccc(C(=O)NCC(c3ccc(F)cc3)N3CCOCC3)c2)c1 (centres undefined) | 0% | ? | ? | ? | -7% | 21µM*
Cc1c(O)ccc2c(CC(=O)N[C@@H](Cc3ccc(O)cc3)C(=O)O)cc(=O)oc12 | -9% | i | -2% | 0% | 0% | i
CCCCCn1nnnc1-c1nc2cc(C)c(C)cc2[nH]c1=O | -13% | i | ? | ? | -15% | i
CCN1CCOC(=O)C1CC(=O)Nc1cc(C)ccc1OC (centres undefined) | nt | i | 5.2µM* | 2.6µM* | nt | ?
CN(C)c1cccc(CNC(=O)c2csc([C@@H]3O[C@H](CO)[C@H](O)[C@H](O)[C@H]3O)n2)c1 | 13% | i | 0% | 0% | ? | i
COc1ccc(CCNc2ncnc3c2nnn3C)cc1 | nt | nt | 16µM* | 21µM* | nt | nt
O=C(Nc1ccc(Cl)cc1)C1CCCN(c2cnccn2)C1 (centres undefined) | 0% | i | ? | ? | -5% | i
CC(/C=C/c1ccccc1)=N\NC(=O)CCc1ccccc1 | 12% | i | -14% | -2% | 0% | i
CN(C1CCCCC1)S(=O)(=O)c1ccc(NC(=O)Cn2nc(-c3ccc(F)cc3)ccc2=O)cc1 | -13% | i | ? | 21µM* | -8% | ?
CCCCCCn1cc(C(=O)O)c(=O)c2cc(F)c(N3CCN(C)CC3)cc21 | 15% | i | 16µM* | 18µM* | 10% | i
O=C(Nc1ccc2c(c1)OCO2)C1Cc2c(-c3ccc(Cl)cc3)ccnc2O1 (centres undefined) | 23µM* | i | ? | ? | ? | i
CC(C)CC(=O)NC(=S)NNC(=O)c1ccc([N+](=O)[O-])cc1 | -19% | ? | 18µM* | 15µM* | -23% | i
CC(C)c1ccc(C(=O)NCCCN2CCOCC2)cc1 | 19% | i | -4% | 16% | 8% | i
Cc1ccc(-n2nc(C)c3c(C(=O)NCCc4ccccc4)cc(C)nc32)cc1 | nt | i | ? | ? | nt | i
CCN(CC)CCCNC(=O)c1cc2nc3c(c(C(F)(F)F)n2n1)CCc1ccccc1-3 | ? | i | ? | ? | ? | i
Cc1ccc(SC[C@H](c2ccccc2)N2CCN(CC(C)C)CCC2=O)cc1 | 1% | i | 16µM* | 12µM* | 8% | i
O=Cc1cc2ccccc2nc1SCc1ccc(Cl)c(Cl)c1 | 4.1µM* | 4.6µM* | 1µM* | 0.92µM* | 5.8µM* | 5.8µM*
COc1cc(C(=S)N2CCCC2)cc(OC)c1OS(=O)(=O)c1ccc(NC(C)=O)cc1 | -3% | i | ? | ? | -6% | i
N#Cc1ccccc1NC(=O)C1SC(=Nc2ccccc2)C(C(=O)Nc2ccc(Cl)cc2)=C1N (centres undefined) | -22% | 5.2µM* | 16µM* | 21µM* | -5% | 6.5µM*
SMILES | HT1080NT lethal | KB-3-1 tox | TDP1 cell CPT | TDP1 cell noCPT | HT1080 IDH1KD tx | KB-V1 cytotox
COc1cccc(NC(=O)CSc2c(C)cnc3c2c(=O)n(C)c(=O)n3C)c1 | nt | i | ? | ? | nt | i
Cc1c(CCO)c(=O)[nH]n1S(=O)(=O)c1ccc([N+](=O)[O-])cc1 | 18% | i | ? | 7% | 5% | i
c1ccc(Cn2ncc3c(N4CCN(C(c5ccccc5)c5ccccc5)CC4)ncnc32)cc1 | -10% | ? | 18µM* | 21µM* | -19% | ?
Cc1ccc(NC(=O)Nc2nc3c(s2)CCCCCC3)cc1C | nt | i | 13µM* | 13µM* | nt | i
COCCCNC(=O)c1cc2c(-c3cccc(OC)c3)nn(C)c2s1 | -23% | ? | ? | ? | ? | ?
CCC(C)n1c(SCc2ccc(F)cc2Cl)nc2ccsc2c1=O (centres undefined) | nt | nt | 18µM* | 21µM* | nt | nt
CN(CC1CCCO1)S(=O)(=O)c1ccc(C(=O)Nc2ccc3c(c2)OCO3)cc1 (centres undefined) | 4% | i | ? | ? | 6% | i
Cc1cccc(C(=O)N2CCc3cc(-c4csc(NC(=O)CN5CCCC5)n4)ccc32)c1 | 21µM* | i | ? | ? | 16µM* | ?
COc1cc(OC)cc(C2=Cc3ccccc3C(CC(C)=O)N2c2ccc(-c3cncnc3)cc2)c1 (centres undefined) | 19% | 23µM* | 18µM* | 16µM* | 3% | ?
CCOC(=O)c1ccccc1NS(=O)(=O)c1cnn(CC)c1C | 6% | i | -2% | -7% | 7% | ?
CCc1ccc(NC(=O)c2c(Cl)nc(C)c(Cl)c2C)cc1 | -25% | ? | ? | 26µM* | ? | ?
O=[N+]([O-])c1ccc(-c2ccc(/C=N/Nc3nc(N4CCCCC4)nc(N4CCCCC4)n3)o2)cc1 | 4% | i | ? | 21µM* | 4% | i
CCCCCOC(=O)CSc1nc2c(c(=O)[nH]c(=O)n2C)n1CCc1ccccc1 | 5% | i | ? | ? | 12% | i
Cc1ccccc1CS(=O)(=O)Cc1ccc(C(=O)NCc2cccnc2)o1 | 7% | i | -8% | -12% | -1% | i
Cc1cccn2c(=O)cc(CSc3nnc(NC(=O)COc4ccccc4)s3)nc12 | nt | nt | 4% | -13% | nt | nt
